Screening results from PubChem.
The list is not random: actives were taken first. Their share in the collection is about 1.3%.
Tb PGK inh: inhibitors of T. brucei phosphoglycerate kinase | P07378 | PGK/GAPDH coupled, Kinase-Glo luminescence, 60 min | Potency, µM (titrated, usually from 57.5 µM), without a hit: at the highest dose activity change, negative = inhibition, hits mostly inhibitors | hit rate 0.043% among 380,000 | AID 602233; note: potency is the fitted concentration of half-maximal effect; % is set by controls: 0 for no effect and ±100 for the full control effect; nearly all actives have a fitted effect of over 60% in size
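Recombinant glycosomal PGK reaction used 1,3-bisphosphoglycerate generated in-well by GAPDH (100nM final) in 100mM TEA pH 7.6, 5mM MgCl2, 0.01% Tween-20. After 60 minutes at room temperature, ATP was read by Kinase-Glo Plus luminescence end-point.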
FEN1 inh: blocks human flap endonuclease 1; P39748; Recombinant FEN1 flap cleavage, fluorescence, 15 min; Potency, µM (highest dose often 114 µM), for inactives: at the highest dose activity change, negative = inhibition, usual class: inhibitors; hit rate 0.35% among 390,000; note: potency is the fitted concentration of half-maximal effect; % is set by controls: 0 for no effect and ±100 for the full control effect; nearly all actives have a fitted effect of over 65% in size
Target sequence (P39748 whole entry, looked up): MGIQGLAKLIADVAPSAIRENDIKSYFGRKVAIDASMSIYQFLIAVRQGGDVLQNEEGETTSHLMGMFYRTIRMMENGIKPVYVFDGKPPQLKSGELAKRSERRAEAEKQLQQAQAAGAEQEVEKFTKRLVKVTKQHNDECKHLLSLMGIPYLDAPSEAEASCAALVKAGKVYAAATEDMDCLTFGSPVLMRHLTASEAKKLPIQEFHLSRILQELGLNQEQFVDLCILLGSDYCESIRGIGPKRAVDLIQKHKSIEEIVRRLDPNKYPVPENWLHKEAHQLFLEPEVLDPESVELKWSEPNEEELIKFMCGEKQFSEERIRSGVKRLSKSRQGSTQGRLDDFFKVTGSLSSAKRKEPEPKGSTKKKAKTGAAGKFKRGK
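Reaction started by adding substrate (50 nM final) to 10 nM enzyme after 15 min room-temperature compound preincubation. Reads at 0 and 15 min, with data normalized and fitted to a four-parameter Hill equation.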
Pin1 inhibitor: inhibitors of human Pin1 | Q13526 | Pin1 FP peptide displacement, HiFluor488, 10 min | AID 504891 | hit rate 0.009% among 390,000 | Potency, µM (series often up to 115 µM), for the others: at the top dose activity, negative = inhibition, most hits filed as inhibitors; active = well fitted inhibition curve with a large enough effect in the polarisation, with a control signal flat, not every such curve was filed as active; inconclusive = small, poorly fitted or top-dose-only effect, or effect the other way, or a change in a side signal; inactive = no such curve, though single readings can be large or run the other way; the % refers to the polarisation; note: potency is the fitted concentration of half-maximal effect; % is set by controls: 0 for no effect and ±100 for the full control effect
PI5P4K alpha inh: blocks human PI5P4K alpha kinase activity | P48426 | PI5P4Kalpha enzyme, ADP-Glo luminescence, 60 min; hits give low values | max response, % | hit rate 1.2% among 330,000 | AID 652105; active = max response of -50% or lower; inconclusive = between -30% and -50%; inactive = -30% or higher; note: value at the top dose of about 77 µM; % is set by controls: 0 for no effect and ±100 for the full control effect
Target sequence (P48426 whole entry, looked up): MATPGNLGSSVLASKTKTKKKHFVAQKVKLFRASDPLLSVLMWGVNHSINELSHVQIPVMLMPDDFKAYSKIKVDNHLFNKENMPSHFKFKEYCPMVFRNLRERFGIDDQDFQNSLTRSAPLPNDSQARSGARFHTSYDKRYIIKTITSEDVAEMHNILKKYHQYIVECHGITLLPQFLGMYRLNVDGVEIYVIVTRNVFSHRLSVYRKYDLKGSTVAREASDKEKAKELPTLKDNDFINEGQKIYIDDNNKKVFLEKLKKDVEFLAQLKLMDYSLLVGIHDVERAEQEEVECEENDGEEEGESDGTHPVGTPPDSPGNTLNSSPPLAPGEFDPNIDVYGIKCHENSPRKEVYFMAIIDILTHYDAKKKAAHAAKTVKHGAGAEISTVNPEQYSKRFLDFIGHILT
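Single end-point luminescence (ADP-Glo) quantified ADP from PI5P4Kalpha turnover; ATP 5 microM final, 1 h at RT, 0.1% CHAPS and 0.28 mM EGTA in HEPES pH 7.4.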
WRN inhibitor: blocks human WRN helicase | hit rate 0.46% among 360,000 | Potency, µM (highest dose often 114 µM), without a hit: at the top dose activity change, negative = inhibition, hits mostly inhibitors | AID 651768 | WRN helicase unwinding, fluorescent forked duplex, kinetic; note: potency is the fitted concentration of half-maximal effect; % is set by controls: 0 for no effect and ±100 for the full control effect; nearly all actives have a fitted effect of over 55% in size
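Primary qHTS, 1536-well format. 20 nM WRN + compound, 15 min RT; start with 100 nM forked fluorophore/quencher duplex, 2 mM ATP (final); kinetic read ex 525/em 598 nm.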
Glioma ERSR ind: ER stress response induction in glioma | U87-MG GRP78 promoter luciferase reporter, 16 h | Potency, µM, for the others: top-dose activation, actives largely listed as activators | hit rate 0.02% among 420,000; note: potency is the fitted concentration of half-maximal effect; series mostly up to about 76 µM; % of control where 0% means no effect; nearly all actives have a fitted effect of over 35% in size
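Stably transfected U87-MG glioma cells carrying a GRP78-based luciferase sensor; 16 h compound incubation. Luminescence end-point read 10 min after Bright-Glo addition at room temperature.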
Active calls of the source: *; [ ] = another dose, or the depositor's remark. Unless noted, calls come from the whole dose curve; as a rule, active = well fitted curve in the direction sought with a large enough effect; inconclusive = small, poorly fitted or top-dose-only effect, or another doubt; inactive = no such curve, though single readings can be large; an effect the other way counts as inactive or inconclusive.

How did O=C1NNC(c2ccccc2)=N/C1=C\c1ccco1 do in these assays?
Tb PGK inh: -6%; FEN1 inh: -3%; Pin1 inhibitor: -2%; PI5P4K alpha inh: -53*; WRN inhibitor: -27%; Glioma ERSR ind: -4%

Results for C=CC(=O)Oc1ccc(N2Cc3ccccc3C2=O)cc1 ?
Tb PGK inh: -1%; FEN1 inh: -10%; Pin1 inhibitor: 18%; PI5P4K alpha inh: -26; WRN inhibitor: 56µM*; Glioma ERSR ind: inconclusive

What do the screens show for `CNc1cccc(S(=O)(=O)N2CCN(S(=O)(=O)c3ccc4c(c3)OCCO4)CC2)c1`?
Pin1 inhibitor: 3%

What do the screens show for `OCC1OC(OC2C(CO)OC(OC3C(CO)OC(O)C(O)C3O)C(O)C2O)C(O)C(O)C1O` (stereo not given)?
Glioma ERSR ind: -4%

How did CN(C)c1ccc(/C=C/c2cccc3cc4ccccc4nc23)cc1 do in these assays?
FEN1 inh: 79µM*; Glioma ERSR ind: -9%

How did COC(=O)N/N=C/c1ccc(OC(=O)/C=C/c2ccco2)cc1 do in these assays?
Tb PGK inh: -10%; FEN1 inh: 12%; Pin1 inhibitor: 6%; PI5P4K alpha inh: -51*; WRN inhibitor: inconclusive; Glioma ERSR ind: -1%

What do the screens show for `O=C(O)CSc1cc(C(=O)c2ccccc2O)cn2c(=O)c3c(-c4ccccc4)csc3nc12`?
Tb PGK inh: inconclusive; FEN1 inh: inconclusive; Pin1 inhibitor: inconclusive; PI5P4K alpha inh: -53*; WRN inhibitor: inconclusive; Glioma ERSR ind: 6%

How did O=C(Cc1cccs1)Nc1ccc(Cl)cc1 do in these assays?
Tb PGK inh: -4%; FEN1 inh: -1%; Pin1 inhibitor: 4%; PI5P4K alpha inh: -10; WRN inhibitor: 2%; Glioma ERSR ind: -2%

Results for O=C1c2cccc3cccc(c23)C(=O)N1/N=C/c1ccc(O)cc1O ?
Tb PGK inh: -6%; FEN1 inh: -12%; Pin1 inhibitor: inconclusive; PI5P4K alpha inh: -11; WRN inhibitor: 0%; Glioma ERSR ind: -4%

What do the screens show for `O=C(NN=Cc1ccc(F)cc1)c1ccccc1NS(=O)(=O)c1cccs1`?
Tb PGK inh: -2%; FEN1 inh: -7%; Pin1 inhibitor: 4%; PI5P4K alpha inh: -9; WRN inhibitor: -11%; Glioma ERSR ind: 13%

What do the screens show for `COc1ccc(OC)c(-c2csc(NC(=O)COC(=O)c3ccc(NC(=O)CC#N)cc3)n2)c1`?
Tb PGK inh: inconclusive; FEN1 inh: 79µM*; Pin1 inhibitor: -3%; PI5P4K alpha inh: -61*; WRN inhibitor: inconclusive; Glioma ERSR ind: -6%

What do the screens show for `CCN(CC)c1ccc(C(=C2C=CC(=[N+](CC)CC)C=C2)c2ccc(N(CC)CC)cc2)cc1`?
Tb PGK inh: inconclusive; FEN1 inh: inconclusive; Pin1 inhibitor: 1%; PI5P4K alpha inh: -73*; WRN inhibitor: -13%; Glioma ERSR ind: -17%

How did Cc1cccc(N2C(N)=NC(N)=NC23CCCCC3)c1 do in these assays?
Tb PGK inh: -4%; FEN1 inh: 0%; Pin1 inhibitor: 24%; PI5P4K alpha inh: -63*; WRN inhibitor: 17%; Glioma ERSR ind: -2%

What do the screens show for `CCCCC(=O)OCC(=O)C1(O)Cc2c(O)c3c(c(O)c2C(OC2CC(NC(=O)C(F)(F)F)C(O)C(C)O2)C1)C(=O)c1c(OC)cccc1C3=O` (stereo not given)?
Tb PGK inh: -16%; FEN1 inh: -32%; Pin1 inhibitor: inconclusive; PI5P4K alpha inh: -6; WRN inhibitor: 7.9µM*; Glioma ERSR ind: 6%

Results for O=C(NN=Cc1cc(Br)c(O)c(Br)c1)c1ccccc1NS(=O)(=O)c1cccs1 ?
Tb PGK inh: -4%; FEN1 inh: -13%; Pin1 inhibitor: -1%; PI5P4K alpha inh: -67*; WRN inhibitor: -33%; Glioma ERSR ind: 0%

How did CCOC(=O)C1=C(O)/C(=C/c2ccc(-c3ccccc3C(=O)O)o2)SC1=Nc1ccc(C)cc1 do in these assays?
Tb PGK inh: -13%; FEN1 inh: 40µM*; Pin1 inhibitor: 27%; PI5P4K alpha inh: -99*; WRN inhibitor: inconclusive; Glioma ERSR ind: -3%

What do the screens show for `CC(=O)C1=C(O)C(=O)N(c2ccccn2)C1c1ccccc1[N+](=O)[O-]` (stereo not given)?
Tb PGK inh: -9%; FEN1 inh: 3%; Pin1 inhibitor: -6%; PI5P4K alpha inh: inconclusive; WRN inhibitor: 71µM*; Glioma ERSR ind: 0%

How did Cc1ccc(C(=O)C2C(=O)c3ccccc3C2=O)cc1 do in these assays?
Tb PGK inh: -5%; FEN1 inh: -8%; Pin1 inhibitor: 1%; WRN inhibitor: -6%; Glioma ERSR ind: -3%

Results for CCOC(=O)N1CCN(Cc2ccc3c(c2)CN(C(=O)c2sc(C)nc2C)CCO3)CC1 ?
Glioma ERSR ind: 4%

Results for O=S1(=O)CC(N2CCSCC2)CN1Cc1cn(Cc2ccc(Cl)cc2)nn1 (stereo not given) ?
PI5P4K alpha inh: -2; WRN inhibitor: -14%

Results for COc1cc2c(cc1OC)-c1c(OC)c(OC)cc3ccnc(c13)C2=O ?
Tb PGK inh: -6%; FEN1 inh: 7.9µM*; Pin1 inhibitor: -5%; PI5P4K alpha inh: 2; WRN inhibitor: -4%; Glioma ERSR ind: -5%

What do the screens show for `COc1cccc(C2(CC(=O)N3CCCOc4c(cccc4OC)C3)CC(=O)N(C)C2=O)c1` (stereo not given)?
Glioma ERSR ind: 0%

What do the screens show for `Cc1ncc2c(c1CNS(=O)(=O)N(C)C)CCN(C(=O)/C=C/c1ccccc1Cl)C2`?
Glioma ERSR ind: -2%

Results for CCCCN(CCCC)C(=O)CSc1nnc(-c2cc(OC)c(OC)c(OC)c2)o1 ?
Tb PGK inh: inactive; FEN1 inh: -6%; Pin1 inhibitor: -2%; WRN inhibitor: 6%; Glioma ERSR ind: -1%

How did COc1cc(C(=O)Nc2ccc(S(=O)(=O)Nc3cnc4ccccc4n3)cc2)cc(OC)c1OC do in these assays?
Tb PGK inh: inactive; FEN1 inh: 3%; Pin1 inhibitor: 5%; PI5P4K alpha inh: -6; WRN inhibitor: 5%; Glioma ERSR ind: 32µM*

What do the screens show for `CCCCCCCCCCCCCCCC[n+]1ccc(/C=N/O)cc1`?
Tb PGK inh: -1%; FEN1 inh: 5%; Pin1 inhibitor: 20%; PI5P4K alpha inh: -60*; WRN inhibitor: 1%; Glioma ERSR ind: -15%

What do the screens show for `O=C(N/N=C/c1cccc(O)c1)N/N=C/c1cccc(O)c1`?
Tb PGK inh: -1%; FEN1 inh: -3%; Pin1 inhibitor: -6%; PI5P4K alpha inh: -53*; WRN inhibitor: -4%; Glioma ERSR ind: -3%

What do the screens show for `CCOc1cc(Br)cc(/C=C2\SC(=Nc3ccccc3)NC2=O)c1O`?
Tb PGK inh: -2%; FEN1 inh: -30%; Pin1 inhibitor: 4%; PI5P4K alpha inh: -62*; WRN inhibitor: -9%; Glioma ERSR ind: inconclusive

How did O=C(NCC1(N2CCOCC2)CCCC1)c1cnn(-c2nccc(-c3cccs3)n2)c1C1CC1 do in these assays?
Glioma ERSR ind: -3%
